Data as given in PubChem BioAssay AID904 (National Center for Advancing Translational Sciences (NCATS), 2007).
In all, about 55,000 compounds went through this assay and about 530 (0.96%) were called active. Another 7% or so got no clear call; they are omitted. The entries come from a sample that favours actives as a whole. Unmarked numbers belong to inactive results. Calls follow the shape of the dose curve; as a rule, active = well fitted cell-killing curve with a large enough effect; inconclusive = small, poorly fitted or top-dose-only effect; inactive = no such curve, though single readings can be large or run the other way.

Assay: qHTS Screen for Compounds that Selectively Target Cancer Cells with p53 Mutations: Cytotoxicity of p53 Null Cells at the Nonpermissive Temperature; also: nearly all actives have a fitted effect of over 50% in size;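 as to activity, negative = cell killing: 0% = DMSO only and -100% = full killing by 100 µM tamoxifen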
Conditions: H1299 p53-null (neo) cells, 39C, ATPlite viability, 24 h; series mostly up to 46.1 µM; activity, negative = cell killing: at the top concentration
Method in brief: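 Concentration-response (up to 46 uM) was run for 24 h at the nonpermissive 39C on H1299-p53A138V or H1299-neo cells. ATP content was measured with ATPlite luminescence. AC50 values were Hill-modeled after normalizing between DMSO and 100 uM tamoxifen killing.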
Potency is read from the fitted curve at half-maximal effect.

SMILES | activity, negative = cell killing | Potency
Cc1cccc2nc(-c3ccc(Cl)s3)c(Nc3ccc4c(c3)OCCO4)n12 | -3.18% | 
Cc1cc(C)cc(-n2c(SCC(=O)NCC3CCCO3)nc3c([nH]c4ccccc43)c2=O)c1 (stereo not drawn) | 3.52% | 
Cc1ccc(NC(=O)C2CCN(S(=O)(=O)c3cc(-c4noc(C)n4)ccc3C)CC2)c(C)c1 | 16.7% | 
COc1ccc(OCC(=O)Nc2cccc(C(=O)OCc3cc(=O)n4nc(C)sc4n3)c2)cc1 | -1.29% | 
Cc1ccccc1-n1c(C)cc(/C=C2\NC(=O)NC2=O)c1C |  | 8.91 µM (active)
COc1ccc(OC)c(-c2nc(C(N)=O)c3c(n2)n(-c2ccc4c(c2)OCO4)c(=O)n3C)c1 | -6.52% | 
COc1cccc(Nc2nc3ccccc3c3nncn23)c1 | -29.5% | 
Cc1ccccc1CSc1nc2c([nH]c3ccccc32)c(=O)n1C | 12.6% | 
CCOC(=O)c1nc(Nc2ccc(C(=O)OC)cc2)c2ccccc2n1 | 2.12% | 
Cc1ccc(S(=O)(=O)c2cn(Cc3ccccc3)c3cc(N4CCCC4)c(F)cc3c2=O)c(C)c1 | -14.3% | 
CCCn1ccc2c(OCC(=O)NCc3ccc(F)cc3)cccc2c1=O | -11.4% | 
CCc1ccc(C2CC(=O)c3c([nH]c(C(=O)OCc4ccc(C)cc4)c3C)C2)cc1 (stereo not drawn) | 15.3% | 
CN(C(=O)c1c(Cl)cnn1C)C12CC3CC(CC(C3)C1)C2 | 17.1% [at 1.84 µM] | 
CCOc1ccc(-c2nonc2NC(=O)c2oc3ccc(CC)cc3c2C)cc1 | -18.4% | 
CC1=C(c2ccc(C)cc2)S(=O)(=O)NC1=NCCCN1CCN(c2cc(C)ccc2C)CC1 | -8.74% | 
C=CCn1c(SCC(N)=O)nnc1-c1cc2c(s1)CCC(CC)C2 (stereo not drawn) | -6.46% | 
O=C(COC(=O)CSc1nnc(-c2ccc(Cl)cc2)o1)Nc1cc(Cl)cc(Cl)c1 | 0.272% | 
COc1ccc(-c2csc(NC(=O)COC(=O)Cc3ccc(Cl)cc3Cl)n2)cc1 | 9.52% | 
Cc1cccc(NC(=O)CSc2ncc(-c3ccccc3)[nH]2)c1C | 0.286% | 
CCCCOc1ccc(CN2C(=O)C(=O)c3cc(Br)cc(C)c32)cc1OC |  | 11.2 µM (active)
COc1ccc(C(=O)Nc2onc3c2CCCC3)cc1 |  | 7.94 µM (active)
CCOc1ccc(N(Cc2ccccc2)C(=O)c2nc(SCC)ncc2Cl)cc1 | 35.2% | 
COc1ccccc1Nc1cc(C(=O)NCCCN(C)C2CCCCC2)c2ccccc2n1 |  | 12.6 µM (active)
Cc1ccc(CSc2nc3cccnc3n2Cc2ccc(C(=O)NC3CC3)cc2)cc1 |  | 3.16 µM (active)

SMILES | activity, negative = cell killing | Potency
O=C(Cn1c(=O)nc(-c2ccccc2)c2cc(Cl)ccc21)NCc1ccc(Cl)cc1 | -21.4% | 
O=C(Nc1c2c(nc3ccccc13)CCCC2)c1ccccc1Br | 12.7% | 
COc1ccc(Cl)cc1NC(=O)CNc1ccccc1F | 28.8% [at 1.84 µM] | 
Cc1ccc(-c2nn3c(=O)cc(CN4CCN(S(=O)(=O)c5ccc(Cl)cc5)CC4)nc3s2)cc1 | -26.2% | 
O=C1N(c2ccc(Cl)cc2)C(c2ccc(Cl)cc2)N2CCCN12 (stereo not drawn) | -0.885% [at 1.84 µM] | 
C=Cc1ccc(Cn2c(C(=O)O)c(CNC3CCCC3)c3ccc(C)cc32)cc1 | -17.8% | 
Cc1noc(COc2ccccc2OCc2onc(C)c2Cl)c1Cl | 4.54% | 
Cc1nc2sc(C)c(C)n2c(=O)c1S(=O)(=O)NCCc1ccc(Cl)cc1 | -2.74% | 
Cc1ccc2[nH]cc(CCCN3C(=O)c4ccccc4C3=O)c2c1 | -0.898% [at 1.84 µM] | 
COc1cc(C(=O)NCCc2csc3nc(-c4ccccc4C)nn23)cc(OC)c1OC | -2.62% | 
CCN1CCN(C(=O)C2(NC(=O)Nc3cccc(F)c3)CCCCC2)CC1 | -11.5% | 
Cc1ccc(S(=O)(=O)NC2(C(F)(F)F)NC(=O)N(CCc3ccccc3)C2=O)cc1 (stereo not drawn) | 0.252% | 
O=C(NCc1ccccc1)c1cccc(NC(=O)N2CCSc3ncccc32)c1 | 4.35% | 
CSc1ccccc1NC(=O)CCS(=O)(=O)c1nc(-c2cccs2)cc(C(F)(F)F)n1 | 133% | 
Cc1ccc(-c2cc(N)on2)cc1 | 9.86% [at 1.84 µM] | 
CC(NC(=S)Nc1ccccc1)C1COc2ccccc2O1 (stereo not drawn) | -2.56% | 
O=C(Cn1ncc2c3ccccc3n(Cc3ccccc3)c2c1=O)NC1CCCCCC1 | -12.2% | 
Cc1ccc(C)c(N2CCN(CCCNC(=O)Nc3ccc(Cl)cc3)CC2)c1 |  | 5.01 µM (active)
COc1cc(OC)c(C(=O)Nc2ccccc2-c2ccccc2)cc1OC | 18.9% [at 1.84 µM] | 
CCOC(=O)c1cc2c(=O)n3ccccc3nc2n(CC2CCCO2)c1=NC(=O)c1ccc(C(C)(C)C)cc1 (stereo not drawn) | 10.4% | 
Cc1c(NC(=O)Cc2ccccc2)cccc1-c1nc2cccnc2s1 | 3.6% | 
O=C(CSc1ccc(C(F)(F)F)cc1[N+](=O)[O-])NCCOc1ccccc1 | 3.3% | 
O=C(NCCc1ccc(Cl)cc1)c1ccc2nc(CCc3ccccc3)oc2c1 | 0.294% | 
COc1ccc(OC)c(NC(=O)CSC2=Nc3ccccc3C3=NC(CC(=O)NCCc4ccccc4)C(=O)N23)c1 (stereo not drawn) | 11.4% | 
